Gal4-VP16 FLuc = VP16 counterscreen qHTS for inhibitors of ROR gamma transcriptional activity | AID 2546, 2010 | Drosophila S2 Gal4-VP16 UAS-luciferase, luminescence, 20 h | 310,000 tested, 3.5% active | Potency, µM (top dose mostly 53.6 µM), inactives show at the highest dose activity, negative = inhibition, usual class: inhibitors;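 note: Gal4-VP16 expression switched on by copper sulfate through the metallothionein promoter; potency is the fitted concentration of half-maximal effect; nearly all actives have a fitted effect of over 50% in size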
RORg inh = qHTS for inhibitors of ROR gamma transcriptional activity; Drosophila S2 Gal4-RORgamma UAS-luciferase reporter, 20 h; Potency, µM (titrated, usually from 53.6 µM), without a hit: at the top dose activity change, negative = inhibition, most hits filed as inhibitors; 310,000 tested, 5.4% active; note: potency is the fitted concentration of half-maximal effect; nearly all actives have a fitted effect of over 60% in size
Target sequence (P51450 whole entry, looked up, the tested form may be a part): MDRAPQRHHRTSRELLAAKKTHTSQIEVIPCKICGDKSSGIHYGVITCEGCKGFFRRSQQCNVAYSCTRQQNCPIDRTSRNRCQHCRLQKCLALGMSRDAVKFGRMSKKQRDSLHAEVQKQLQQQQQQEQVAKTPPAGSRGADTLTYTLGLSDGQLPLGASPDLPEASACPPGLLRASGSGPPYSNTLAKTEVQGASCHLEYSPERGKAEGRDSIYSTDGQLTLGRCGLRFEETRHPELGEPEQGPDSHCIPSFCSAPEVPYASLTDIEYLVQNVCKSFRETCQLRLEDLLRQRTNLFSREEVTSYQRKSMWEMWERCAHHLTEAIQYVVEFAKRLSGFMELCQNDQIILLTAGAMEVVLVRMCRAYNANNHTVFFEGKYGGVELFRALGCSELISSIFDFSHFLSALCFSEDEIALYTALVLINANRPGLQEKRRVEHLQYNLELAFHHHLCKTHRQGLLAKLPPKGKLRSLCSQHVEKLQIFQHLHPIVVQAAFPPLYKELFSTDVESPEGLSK
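Using a luciferase readout, inhibitors were identified by reduced reporter activity in Drosophila cells coexpressing a copper-inducible Gal4–ROR gamma fusion and UAS-driven Photinus luciferase, incubated 20 hr after 700 uM copper sulfate.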
LDHA block = qHTS assay for inhibitors of human lactate dehydrogenase; 480,000 tested, 0.15% active; L-lactate dehydrogenase A chain (Homo sapiens), P00338; activity change, % (values are at about 110 or 230 µM); purified LDHA, NADH/diaphorase-resazurin fluorescence; hits give low values; in the data active = activity change below about -30%; inconclusive = mostly about -25% to -30%;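 note: plate controls were DMSO wells for no effect and wells without enzyme for full effect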
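Remaining NADH was detected by diaphorase (0.133 mg/mL) converting 37 µM resazurin to fluorescent resorufin, read at 0 and 20 minutes. The preceding 5-minute room-temperature reaction used 2 nM LDHA, 0.2 mM sodium pyruvate and 0.06 mM NADH at pH 7.4.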
IL-1B inflam inh = qHTS for Inhibitors of Inflammasome Signaling: IL-1-beta AlphaLISA Primary Screen | THP-1 LPS/ATP IL-1B secretion, AlphaLISA, 16 h; hits give low values | activity change, % at 57.5 µM | 360,000 tested, 4.7% active | AID 743279, 2014; in the data active = activity change below about -50%; inconclusive = mostly about -30% to -49%
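Secreted IL-1B measured by AlphaLISA bead assay after 16 h compound exposure of THP-1 cells; compounds (final up to 57.5 uM) added 1 h before LPS (250 ng/mL) and ATP (1.25 mM) stimulation; lower signal means less secretion.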
TDP1 cell CPT = qHTS for Inhibitors of human tyrosyl-DNA phosphodiesterase 1 (TDP1): qHTS in cells in presence of CPT | Potency, µM (doses to about 46.2 µM), for the others: at the top dose activity change, negative = growth inhibition, usual class: inhibitors | chicken DT40 Tdp1-/-;hTDP1 cells + 20 nM CPT, ATP luminescence, 48 h | 420,000 tested, 12% active; note: potency is the fitted concentration of half-maximal effect; nearly all actives have a fitted effect of over 55% in size
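Chicken DT40 Tdp1-/- cells stably complemented with human TDP1 were seeded at 400 cells/well in medium containing 20 nM camptothecin, exposed to pin-transferred compounds, and grown at 37 °C for at least 48 hr. Viability was read as ATP luminescence.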
TDP1 cell noCPT = qHTS for Inhibitors of human tyrosyl-DNA phosphodiesterase 1 (TDP1): qHTS in cells in absence of CPT. DT40 Tdp1-/- hTDP1 cells, no CPT, ATP luminescence, 48 h. 420,000 tested, 15% active. AID 686978, 2013. Potency, µM (highest dose often 46.2 µM), for the others: at the highest dose activity change, negative = growth inhibition, most hits filed as inhibitors; note: potency is the fitted concentration of half-maximal effect; nearly all actives have a fitted effect of over 55% in size
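Growth of hTDP1-complemented DT40 Tdp1-knockout cells is measured by ATP luminescence after at least 48 hr compound exposure at 37 °C, with DMSO substituting for the 20 nM CPT used in the parallel screen.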
* hit, by the source's call; ? = inconclusive; . = no result given; [ ] = dose if it differs, or a comment. Only some compounds are listed: those with a hit (about 18% of all), similar ones and a draw of the others. Unless noted, calls come from the whole dose curve; as a rule, active = well fitted curve in the direction sought with a large enough effect; inconclusive = small, poorly fitted or top-dose-only effect, or another doubt; inactive = no such curve, though single readings can be large; an effect the other way counts as inactive or inconclusive. Unless noted, % is set by controls: 0 for no effect and ±100 for the full control effect.

SMILES | Gal4-VP16 FLuc | RORg inh | LDHA block | IL-1B inflam inh | TDP1 cell CPT | TDP1 cell noCPT
O=C1C=C(NCCc2cc(Br)c(O)c(Br)c2)C(=O)c2ncccc21 | . | . | 36.7 | -104.7* | 1.16µM* | 2.06µM*
Cc1ccc(CN2CCC[C@]3(N[C@H](c4ccc(C)cc4)[C@@H]4C(=O)N(C)C(=O)[C@@H]43)C2=O)cc1 | . | . | -4.7 | -13.2 | ? | ?
CCCC(=O)Nc1sc2c(c1C#N)CCCC2 | ? | ? | -1.2 | -2.3 | -5.4% | ?
COc1ccccc1NC(=O)c1oc2ccc(C)cc2c1C | 0.6% | 31.0% | -2.8 | 13.6 | ? | ?
O=S(=O)(NC1CCN(Cc2ccccc2)CC1)c1cccc2cccnc12 | -1.6% | -41.6% | 3.5 | -2.4 | ? | 18.4µM*
COC(=O)Cn1c(SC(C)C(=O)c2ccc(F)c(F)c2)nc2ccccc2c1=O (stereo not drawn) | . | . | 5.4 | . | . | .
Cc1cc(N2C(=O)C=CC2=O)c([N+](=O)[O-])cc1C | 4.47µM* | 7.08µM* | 2.6 | -3.4 | 0.82µM* | 1.84µM*
O=C1N/C(=N\S(=O)(=O)c2ccccc2)S/C1=C\c1cc([N+](=O)[O-])ccc1O | -5.3% | -9.7% | -36.4* | 31.1 | -8.7% | 19.2%
CCOC(=O)c1c(C=O)c(C)n(Cc2ccc(C)cc2)c1C | 1.7% | -41.1% | -2.4 | -5.8 | ? | 23.1µM*
COc1ccccc1C(=O)Nc1ccc(-c2nc3ncccc3o2)cc1 | . | . | -0.4 | . | . | .
CNC(=S)NNC(=O)c1ccc(F)cc1 | . | . | 1.7 | . | . | .
CCC(C)C(=O)Nc1ccc(OC)cc1OC (stereo not drawn) | -4.7% | -12.3% | 3.4 | -12.8 | 4.5% | 1.7%
COc1ccc(CN(C)CC(=O)Nc2ccccc2-c2ccccc2)c(OC)c1 | -2.4% | 4.9% | -4.5 | -51.0* | ? | 18.4µM*
CCc1ccc2nc(SCC(=O)N3CC(=O)Nc4ccccc43)c(C#N)cc2c1 | 1.4% | 8.6% | -5.3 | 55.9 | ? | 16.4µM*
COc1cc2nc(N3CCCN(C)CC3)nc(NC3CCOCC3)c2cc1OC | . | . | 16.7 | . | 11.2µM* | 7.08µM*
CCCCCC1(C(=O)OCC)CC(CSC(=N)N)OC1=O (stereo not drawn) | 5.9% | -0.3% | -2.4 | -22.6 | 20.6µM* | 16.4µM*
COc1ccccc1C(CC(=O)O)c1ccc2c(c1)OCO2 (stereo not drawn) | -8.4% | 6.8% | 1.0 | 42.8 | -0.7% | 26.6%
CC(C)c1nc2oc3c(NCC4CCCO4)ncnc3c2c2c1CCC2 (stereo not drawn) | 4.9% | -19.2% | 2.5 | -11.1 | 25.9µM* | 16.4µM*
CC1(C)CC(=O)C(C=NCCN2CCN(C(=O)CCl)CC2)=C(O)C1 | 26.5% | 1.3% | -1.6 | 0.0 | ? | 10.3µM*
COc1ccc(C2=NN(C(=O)c3cccs3)C(c3ccccc3OC)C2)cc1OC (stereo not drawn) | 1.3% | -18.2% | -3.2 | -84.1* | ? | ?
COC(=O)c1ccc(C(=O)N(Cc2ccccc2)c2ccccc2)cc1 | -3.5% | ? | -2.0 | 11.3 | ? | ?
CCCS(=O)(=O)c1c(S(=O)(=O)CCC)c2c3ccccc3ccn2c1C(=O)OC | 1.8% | ? | 0.9 | ? | ? | 25.9µM*
NCCCn1c(C(=O)c2ccc(Cl)cc2)c2ccc([N+](=O)[O-])cc2[n+]1[O-] | . | . | 2.6 | -60.1* | 4.11µM* | 4.11µM*
CN(Cc1ccccc1)Cc1cc(=O)oc2ccc3ccccc3c12 | . | . | -4.0 | 30.7 | ? | 18.4µM*
Cc1ccc(CNC(=O)CCCCCNc2nc(=S)[nH]c3ccccc23)cc1 | -9.3% | ? | . | . | . | .
SMILES | Gal4-VP16 FLuc | RORg inh | LDHA block | IL-1B inflam inh | TDP1 cell CPT | TDP1 cell noCPT
O=[N+]([O-])c1ccc(N2CCN(C(=S)Nc3ccc(F)cc3)CC2)cc1 | ? | ? | 1.8 | -3.9 | 5.17µM* | 5.8µM*
Cc1nn(-c2ccc(F)cc2)c(-n2cccc2)c1C(=O)N1CCc2ccccc2C1 | . | . | 3.6 | . | . | .
O=C(N/N=C/C=C/c1cccc([N+](=O)[O-])c1)C(O)c1ccccc1 (stereo not drawn) | 5.6% | -13.3% | -3.7 | -5.7 | -5.5% | ?
Cc1nc(SC(C)C#N)c2c(=O)n(C)c(=O)n(CC(C)C)c2n1 (stereo not drawn) | . | . | -6.2 | . | . | .
O=C(c1ccccc1)N1N=C(c2ccccc2)CC1c1ccc2nccnc2c1 (stereo not drawn) | 12.6% | ? | -3.0 | -3.4 | ? | ?
O=C(Nc1nc2ccccc2n1CCN1CCCCC1)C1CCCCC1 | 7.08µM* | 2µM* | -4.6 | -22.0 | ? | ?
Cc1c(C)c(C)c(S(=O)(=O)NCCC(=O)N2CCN(Cc3ccc(C#N)cc3)CC2)c(C)c1C | . | . | 2.1 | 8.2 | 16.4µM* | 8.2µM*
CC(=O)N1CCN(C(C(=O)O)c2cn(Cc3ccccc3)c3cc(C(=O)O)ccc23)CC1 (stereo not drawn) | . | . | -0.5 | . | . | .
CCCCn1c(=O)[nH]c(=O)c2c1nc(CN1CCN(S(=O)(=O)c3ccc(C)cc3)CC1)n2CC | . | . | 8.4 | . | . | .
CCCCC(CC)C(=O)NCc1cccs1 (stereo not drawn) | . | . | -1.2 | . | . | .
O=C(NC(=S)NNC(=O)[C@H]1C[C@@H]1c1ccccc1)c1ccc(-c2ccccc2)cc1 | . | . | -5.1 | . | . | .
CN1CCN(C(C(=O)O)c2cn(C)c3cc(C(=O)O)ccc23)CC1 (stereo not drawn) | . | . | 5.8 | . | . | .
O=C(Nc1cc(F)cc(F)c1)c1ccc(NCCCN2CCCCCC2)c([N+](=O)[O-])c1 | -6.3% | -1.9% | -4.4 | -75.7* | ? | ?
Cc1ccccc1OCC(=O)NNC(=S)NC(=O)c1ccccc1[N+](=O)[O-] | -24.3% | -7.8%[10 µM] | -8.6 | 15.6 | -92.6% | ?

Screening data from PubChem.
